Data from the supplement of paper PMC10646978.
± gives the standard deviation.

These molecules were tested on RAW-Dual (murine macrophage reporter line) (assay: IRF reporter (Lucia luciferase) activity fold change vs agonist alone; higher = enhanced IRF activity). Conditions: modulator concentration 10 µM; agonist: LPS 0.1 ug/mL.
How it was run: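 RAW-Dual murine macrophage reporter cells were plated at 50 000 per well in 384-well plates, pin-transferred compound to 10 μM final, and pre-incubated for 1 hour at 37 °C before a PRR agonist was added and the cells incubated overnight. NF-κB activity was read from supernatant SEAP with QUANTI-Blue at 620 nm absorbance, and IRF activity from Lucia luciferase with QUANTI-Luc by luminescence. Each signal was expressed as fold change by dividing by the mean agonist-only control on the same plate. Two replicate plates were averaged, with errors obtained by propagation.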

| Compound | IRF reporter |
| --- | --- |
| O=C(NN=Cc1sc2ccccc2c1Cl)c1ccncc1 | 1.5 ± 0.14 |
| O=C(NCCc1cn2ccccc2n1)c1ccccc1Br | 1.2 ± 0.25 |
| Cc1[nH]nc(-c2ccc(OCc3ccccc3)c(C)c2O)c1-c1cnn(-c2ccccc2)c1 | 1.58 ± 0.19 |
| C#CCC(Cc1cnc2nc(N)nc(N)c2n1)c1ccc(C(=O)N[C@@H](CCC(=O)O)C(=O)O)cc1 (stereo not given in full) | 0.955 ± 0.032 |
| O=C(C=Cc1ccccc1)NC(NC(=S)Nc1cccc2cccnc12)C(Cl)(Cl)Cl (stereo not given) | 1.01 ± 0.1 |

Same assay, conditions: modulator concentration 10 µM; agonist: MPLA […]

| Compound | IRF reporter |
| --- | --- |
| Cc1ccc(S(=O)(=O)N2CCN(C(C)C)CC2)cc1 | 0.994 ± 0.1 |
| CCN1C(=O)C(=Cc2nc3ccccc3c(=O)n2-c2ccc(C)cc2)c2ccccc21 | 1.11 ± 0.078 |
| O=S(=O)(Nc1nc2ccccc2nc1Nc1ccc2c(c1)OCCO2)c1cccs1 | 1.05 ± 0.098 |
| O=C1CC(c2ccc(O)cc2)Oc2cc(O)cc(O)c21 (stereo not given) | 1.13 ± 0.11 |
| C=CCc1ccc(OCCCOc2ccccc2C(C)=O)c(OC)c1 | 1.07 ± 0.12 |
| CCNc1nc(S)nc(NC(C)C)n1 | 0.927 ± 0.11 |
| Cl.O[C@@H](CNC[C@H](O)[C@H]1CCc2cc(F)ccc2O1)[C@@H]1CCc2cc(F)ccc2O1 | 1.13 ± 0.21 |
| CNc1nc(Nc2ccc(C)c(C)c2)c2nccnc2n1 | 1.22 ± 0.42 |
| O=C(NCCOc1cccc2cccnc12)c1c(F)cccc1F | 1.05 ± 0.31 |
| CCNC(=O)c1ccc(CN2CCc3ccccc3C2)cc1 | 1.04 ± 0.075 |
| Cc1ccc(N2CC(C(=O)NCC3CCCO3)CC2=O)cc1 (stereo not given) | 1.17 ± 0.076 |
| Cc1cc(Cl)ccc1OCCCC(=O)NO | 0.553 ± 0.12 |
| Cc1ccc(/C(=C\CN2CCCC2)c2ccccn2)cc1.Cl.O | 1.31 ± 0.18 |
| Cc1cc(C)c(NC(=O)c2ccc(Oc3nccs3)cc2)c(C)c1 | 1.06 ± 0.42 |
| O=C1OC(CNS(=O)(=O)c2ccccc2Cl)CN1c1ccc(Cl)c(Cl)c1 (stereo not given) | 1.08 ± 0.24 |
| Cc1nc2ccc(CN(C)c3ccc(C(=O)N[C@@H](CCC(=O)O)C(=O)O)s3)cc2c(=O)[nH]1 | 1.07 ± 0.12 |
| CN(C)CCCN1c2ccccc2Sc2ccc(Cl)cc21 [Prestw-64] | 2.24 ± 0.35 |
| CS(=O)(=O)N(CC(=O)Nc1ccccc1Br)c1ccc(Cl)c(C(F)(F)F)c1 | 1.2 ± 0.15 |
| O=C(OCCO)c1cc(Cl)c(C(=O)OCCO)cc1Cl | 1.23 ± 0.11 |
| O=C(c1cc(C(F)(F)F)cc(C(F)(F)F)c1)N1CCOCC1CO (stereo not given) | 0.989 ± 0.38 |

| Compound | IRF reporter |
| --- | --- |
| CC1CCN(c2nccnc2Oc2ccc(C(=O)N3CCN(c4ccc(F)cc4)CC3)cc2)CC1 | 1.11 ± 0.07 |
| CC1=NN(c2ccc(Cl)cc2)C(=O)C1=Cc1c(C)nn(-c2ccc(C)cc2C)c1O | 1.15 ± 0.17 |
| Cc1cc(N2CCCCC2)nc2ccccc12 | 1.21 ± 0.17 |
| COc1cccc2c1C(=O)c1c(O)c3c(c(O)c1C2=O)C[C@@](O)(C(=O)CO)C[C@@H]3O[C@H]1C[C@H](N)[C@@H](O)[C@H](C)O1.Cl | 0.0142 ± 0.0068 |
| COc1cc(O)c2c(=O)cc(-c3ccc(O)cc3)oc2c1 | 0.798 ± 0.099 |
| CCOc1nc2cccc(C(=O)O)c2n1Cc1ccc(-c2ccccc2-c2nnn[nH]2)cc1 [Prestw-1258] | 1.14 ± 0.14 |
| O=C1C=C(c2c(O)ccc3ccccc23)c2ccccc2C1=O | 0.656 ± 0.074 |
| CCNC(=O)CCC/C=C\C[C@@H]1[C@@H](/C=C/C(O)CCc2ccccc2)[C@@H](O)C[C@@H]1O (stereo not given in full) | 0.95 ± 0.1 |
| Br.O=S(=O)(c1ccc(-c2csc(Nc3ccc(F)cc3)n2)cc1)N1CCOCC1 | 1.55 ± 0.1 |
| OC(c1cc(C(F)(F)F)nc2c(C(F)(F)F)cccc12)C1CCCCN1 (stereo not given) [Prestw-126] | 1.75 ± 0.16 |
| O=S(=O)(c1cccc2ccccc12)n1nnc2ccccc21 | 0.995 ± 0.067 |
| COc1cc(/C=C/C(=O)/C=C(O)/C=C/c2ccc(O)c(OC)c2)ccc1O | 0.517 ± 0.041 |
| Nc1ncn(C2OC(CO)C(O)C2O)c(=O)n1 (stereo not given) | 0.714 ± 0.085 |
| O=C(NC1CC2CCC1C2)c1ccccc1Cl (stereo not given) | 1.51 ± 0.24 |
| CC(C)Nc1cc(-c2c[nH]c(C(=O)N[C@H](CO)c3cccc(Cl)c3)c2)c(Cl)cn1 | 0.62 ± 0.093 |
| O=C(NN=Cc1sc2ccccc2c1Cl)c1ccncc1 | 1.14 ± 0.11 |
| O=C(NCCc1cn2ccccc2n1)c1ccccc1Br | 1.24 ± 0.32 |
| Cc1[nH]nc(-c2ccc(OCc3ccccc3)c(C)c2O)c1-c1cnn(-c2ccccc2)c1 | 1.11 ± 0.095 |
| C#CCC(Cc1cnc2nc(N)nc(N)c2n1)c1ccc(C(=O)N[C@@H](CCC(=O)O)C(=O)O)cc1 (stereo not given in full) | 0.911 ± 0.083 |
| O=C(C=Cc1ccccc1)NC(NC(=S)Nc1cccc2cccnc12)C(Cl)(Cl)Cl (stereo not given) | 1.13 ± 0.25 |

The molecules below were run on RAW-Dual (murine macrophage reporter line) (assay: viability score (confluency relative to resting cells, overnight) (fraction); higher = more viable, active = viable (0.7 or more)). Conditions: modulator concentration 10 µM.
How it was run: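 Overnight exposure to 10 μM final compound was carried out on RAW-Dual macrophages in 384-well plates. IncuCyte software generated two confluency masks over all wells imaged with IncuCyte. The viability score gives confluency in relation to resting cells. A compound met the cutoff if each mask exceeded 70% of resting cells.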

| Compound | viability score |
| --- | --- |
| Cc1ccc(S(=O)(=O)N2CCN(C(C)C)CC2)cc1 | 0.996 (active) |
| CCN1C(=O)C(=Cc2nc3ccccc3c(=O)n2-c2ccc(C)cc2)c2ccccc21 | 1.01 (active) |
| O=S(=O)(Nc1nc2ccccc2nc1Nc1ccc2c(c1)OCCO2)c1cccs1 | 0.99 (active) |
| O=C1CC(c2ccc(O)cc2)Oc2cc(O)cc(O)c21 (stereo not given) | 1 (active) |
| C=CCc1ccc(OCCCOc2ccccc2C(C)=O)c(OC)c1 | 0.99 (active) |
| CCNc1nc(S)nc(NC(C)C)n1 | 0.991 (active) |
| Cl.O[C@@H](CNC[C@H](O)[C@H]1CCc2cc(F)ccc2O1)[C@@H]1CCc2cc(F)ccc2O1 | 0.13 (inactive) |
| CNc1nc(Nc2ccc(C)c(C)c2)c2nccnc2n1 | 0.929 (active) |
| O=C(NCCOc1cccc2cccnc12)c1c(F)cccc1F | 1.01 (active) |
| CCNC(=O)c1ccc(CN2CCc3ccccc3C2)cc1 | 1.01 (active) |
| Cc1ccc(N2CC(C(=O)NCC3CCCO3)CC2=O)cc1 (stereo not given) | 1 (active) |
| Cc1cc(Cl)ccc1OCCCC(=O)NO | 0.986 (active) |
| Cc1ccc(/C(=C\CN2CCCC2)c2ccccn2)cc1.Cl.O | 0.553 (inactive) |
| Cc1cc(C)c(NC(=O)c2ccc(Oc3nccs3)cc2)c(C)c1 | 1.01 (active) |
| O=C1OC(CNS(=O)(=O)c2ccccc2Cl)CN1c1ccc(Cl)c(Cl)c1 (stereo not given) | 1.01 (active) |
| Cc1nc2ccc(CN(C)c3ccc(C(=O)N[C@@H](CCC(=O)O)C(=O)O)s3)cc2c(=O)[nH]1 | 1 (active) |
| CN(C)CCCN1c2ccccc2Sc2ccc(Cl)cc21 [Prestw-64] | 0.634 (inactive) |
| CS(=O)(=O)N(CC(=O)Nc1ccccc1Br)c1ccc(Cl)c(C(F)(F)F)c1 | 0.999 (active) |
| O=C(OCCO)c1cc(Cl)c(C(=O)OCCO)cc1Cl | 1 (active) |
| O=C(c1cc(C(F)(F)F)cc(C(F)(F)F)c1)N1CCOCC1CO (stereo not given) | 0.999 (active) |

| Compound | viability score |
| --- | --- |
| CC1CCN(c2nccnc2Oc2ccc(C(=O)N3CCN(c4ccc(F)cc4)CC3)cc2)CC1 | 0.964 (active) |
| CC1=NN(c2ccc(Cl)cc2)C(=O)C1=Cc1c(C)nn(-c2ccc(C)cc2C)c1O | 0.998 (active) |
| Cc1cc(N2CCCCC2)nc2ccccc12 | 0.293 (inactive) |
| COc1cccc2c1C(=O)c1c(O)c3c(c(O)c1C2=O)C[C@@](O)(C(=O)CO)C[C@@H]3O[C@H]1C[C@H](N)[C@@H](O)[C@H](C)O1.Cl | 0.105 (inactive) |
| COc1cc(O)c2c(=O)cc(-c3ccc(O)cc3)oc2c1 | 0.997 (active) |
| CCOc1nc2cccc(C(=O)O)c2n1Cc1ccc(-c2ccccc2-c2nnn[nH]2)cc1 [Prestw-1258] | 0.995 (active) |
| O=C1C=C(c2c(O)ccc3ccccc23)c2ccccc2C1=O | 0.556 (inactive) |
| CCNC(=O)CCC/C=C\C[C@@H]1[C@@H](/C=C/C(O)CCc2ccccc2)[C@@H](O)C[C@@H]1O (stereo not given in full) | 1.01 (active) |
| Br.O=S(=O)(c1ccc(-c2csc(Nc3ccc(F)cc3)n2)cc1)N1CCOCC1 | 0.997 (active) |
| OC(c1cc(C(F)(F)F)nc2c(C(F)(F)F)cccc12)C1CCCCN1 (stereo not given) [Prestw-126] | 0.0879 (inactive) |
| O=S(=O)(c1cccc2ccccc12)n1nnc2ccccc21 | 1 (active) |
| COc1cc(/C=C/C(=O)/C=C(O)/C=C/c2ccc(O)c(OC)c2)ccc1O | 0.272 (inactive) |
| Nc1ncn(C2OC(CO)C(O)C2O)c(=O)n1 (stereo not given) | 0.808 (active) |
| O=C(NC1CC2CCC1C2)c1ccccc1Cl (stereo not given) | 1.02 (active) |
| CC(C)Nc1cc(-c2c[nH]c(C(=O)N[C@H](CO)c3cccc(Cl)c3)c2)c(Cl)cn1 | 0.742 (active) |
| O=C(NN=Cc1sc2ccccc2c1Cl)c1ccncc1 | 1.01 (active) |
| O=C(NCCc1cn2ccccc2n1)c1ccccc1Br | 0.975 (active) |
| Cc1[nH]nc(-c2ccc(OCc3ccccc3)c(C)c2O)c1-c1cnn(-c2ccccc2)c1 | 1.01 (active) |
| C#CCC(Cc1cnc2nc(N)nc(N)c2n1)c1ccc(C(=O)N[C@@H](CCC(=O)O)C(=O)O)cc1 (stereo not given in full) | 0.667 (inactive) |
| O=C(C=Cc1ccccc1)NC(NC(=S)Nc1cccc2cccnc12)C(Cl)(Cl)Cl (stereo not given) | 1.01 (active) |
